In PubChem BioAssay AID763 (NMMLSC, 2007):

Target: fMet-Leu-Phe receptor (Homo sapiens) (UniProt P21462)
Test: human FPR1 ligand displacement single-point test – cell-based, single concentration, selectivity assay for FPRL1 ligand SAR project, SAR follow-up (AID 763)
Details: FPR1-expressing cells, fluorescent ligand binding inhibition, hits give high values; at 5.4 µM unless noted; call rule not given here

Sequence of fMet-Leu-Phe receptor (Homo sapiens) (P21462 whole entry, looked up): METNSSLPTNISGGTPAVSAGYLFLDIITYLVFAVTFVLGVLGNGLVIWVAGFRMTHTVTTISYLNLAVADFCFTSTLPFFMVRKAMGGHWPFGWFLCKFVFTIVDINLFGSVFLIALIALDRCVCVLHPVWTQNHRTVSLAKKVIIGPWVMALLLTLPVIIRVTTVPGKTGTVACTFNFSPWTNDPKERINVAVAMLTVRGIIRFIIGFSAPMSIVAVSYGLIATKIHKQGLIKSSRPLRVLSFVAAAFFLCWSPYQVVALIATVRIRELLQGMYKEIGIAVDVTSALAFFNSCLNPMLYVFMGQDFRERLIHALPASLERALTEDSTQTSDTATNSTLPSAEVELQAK

inhibition, inactive:
Cc1ccccc1C(=O)N1CCN(c2nc(-c3ccccc3)c3cc(Cl)ccc3n2)CC1 -3.4% [at 5 µM]
COc1ccc(-c2cn3cccnc3n2)cc1NC(=O)c1ccc(C)c(C)c1 -2.6% [at 6 µM]
Clc1cccc(-c2nc(N3CCN(Cc4ccccc4)CC3)nc3c2COc2ccccc2-3)c1 5.3% [at 4.7 µM]
COc1ccccc1-c1cc(C(F)(F)F)nc(N2CCN(C(c3ccccc3)c3ccccc3)CC2)n1 6.5% [at 4.4 µM]
O=C(O)C1CC=CCC1C(=O)N1CCN(c2nc(-c3ccccc3Cl)c3cc(Br)ccc3n2)CC1 (stereo unspecified) 5.3% [at 4 µM]
O=C(c1cccc(F)c1)N1CCN(c2nc(-c3ccc(F)cc3)cc(C(F)(F)F)n2)CC1 -0.1% [at 5 µM]
COc1ccc(-c2cn3cccnc3n2)cc1NC(=O)c1cccc(C(F)(F)F)c1 -2%
O=C(C1CCCCC1)N1CCN(c2nc(-c3ccccc3Cl)c3cc(Br)ccc3n2)CC1 3.4% [at 4.3 µM]
CCC(=O)Nc1cccc(-c2nc3ncccn3c2C)c1 5.6% [at 7.9 µM]
CC(=O)N1CCN(c2nc(-c3ccccc3)c3ccccc3n2)CC1 2.3% [at 6.7 µM]
COc1ccc(-c2cn3cccnc3n2)cc1NC(=O)c1ccccc1OC 3.8% [at 5.9 µM]
C/C=C\C(=O)Nc1cc(-c2cn3cccnc3n2)ccc1OC 4% [at 7.2 µM]
COc1ccc(-c2cc(-c3ccc(F)cc3)nc(N3CCN(C)CC3)n2)cc1 -4.8% [at 5.9 µM]
COc1cccc(-c2cc(C(F)(F)F)nc(N3CCN(C(c4ccccc4)c4ccccc4)CC3)n2)c1 2.6% [at 4.4 µM]
FC(F)(F)c1cc(-c2ccccc2)nc(N2CCN(C(c3ccccc3)c3ccccc3)CC2)n1 -4.1% [at 4.7 µM]
COc1ccc(-c2cn3cccnc3n2)cc1NC(=O)c1ccccc1Br 0.1% [at 5.3 µM]
CCOCC(=O)Nc1cc(-c2cn3cccnc3n2)ccc1OC 2.3% [at 6.8 µM]
CC(C)(C)OC(=O)N1CCN(c2nc(-c3ccccc3)c3cc([N+](=O)[O-])ccc3n2)CC1 -8.4% [at 5.1 µM]
CCCCN1CCN(c2nc(-c3ccccc3)c3cc(C)ccc3n2)CC1 -1.5% [at 5.6 µM]
O=C(c1cccc(F)c1)N1CCN(c2nc(-c3cccs3)cc(C(F)(F)F)n2)CC1 1.1% [at 5.1 µM]
COc1ccccc1-c1cc(C(F)(F)F)nc(N2CCN(Cc3ccccc3)CC2)n1 1.1% [at 5.2 µM]
